This note sets out measurements from PubChem BioAssay (EPA / NIEHS).

Activity calls are given as the source filed them. The calls were made as follows: active = hit-call score of the fitted dose curve at least 0.9, where 1 is the maximum; inactive = score below 0.9.

The test is described as follows: APR_HepG2_StressKinase_1hr: Apredica 1-hour HepG2 Assay for Stress Kinase (AID 2282906). The following applies: HepG2 stress kinase (phospho-c-Jun) imaging, actives raise or lower the signal. Here is the method:
APR_HepG2_1hr is a cell-based, multiplexed-readout assay that uses HepG2, a human liver cell line, with measurements taken at 1 hour after chemical dosing in a 384-well plate.APR_HepG2_StressKinase_1hr is one of 10 assay component(s) measured or calculated from the APR_HepG2_1hr assay. It is designed to make measurements of enzyme activity, a form of enzyme reporter, as detected with fluorescence intensity signals by HCS Fluorescent Imaging technology.Data from the assay component APR_HepG2_StressKinase_1hr was analyzed into 1 assay endpoint. This assay endpoint, APR_HepG2_StressKinase_1hr, was analyzed with bidirectional fitting relative to DMSO as the negative control and baseline of activity. Using a type of enzyme reporter, measures of protein for gain or loss-of-signal activity can be used to understand the signaling at the pathway-level as they relate to the gene . Furthermore, this assay endpoint can be referred to as a primary readout, because this assay has produced multiple assay endpoints where this one serves a signaling function. To generalize the intended target to other relatable targets, this assay endpoint is annotated to the cell cycle intended target family, where the subfamily is stress response.
Cells were treated with dimethyl sulfoxide (DMSO) as a solvent control at a final concentration of 0.5% v/v or with compounds in DMSO with a resulting final DMSO concentration of 0.5% v/v. Compound treatment was done at concentrations of 0.39, 0.78, 1.56, 3.12, 6.24, 12.5, 25, 50, 100, and 200 uM in duplicate on each plate. Cells were treated with compounds for 1, 24, or 72 hr. Carbonyl […] m-chloro-phenylhydrazone (CCCP) and taxol were used as positive controls for mitochondrial function and cytoskeletal stability, respectively; DMSO served as the negative control for this experiment. Cells were fixed by the direct addition of 50 uL formaldehyde in Hank's Balanced Salt Solution (HBSS) to a final concentration of 3.7%. After incubation in the fixation medium for 30 min at room temperature (293-298 K), cells were rinsed twice with HBSS and treated with cell permeabilization buffer (16 uL of 0.5% Triton X-100) for 10 min at room temperature (293-298 K) before labeling. For mitochondrial membrane potential and mitochondrial measurements, pre-fixed cells were incubated with 50 uL of MitoTracker Red CMXRos (Invitrogen) at a concentration of 250 nM for 30 min before fixation. In the remaining cases, post-fixed cells were labeled by incubation with a multiplexed mixture of primary antibodies in HBSS for 60 min at room temperature (293-298 K) to detect immunoreactivity of c-Jun (1:500), phospho-histone H3 (1:100), phospho-histone H2A.x (1:200), p53 (1:400), alpha-tubulin (1:200) and Hoechst 33342 (2 ug/mL). Cells were labeled for multiplexed imaging on two separate plates: a) Hoechst 33342, MitoTracker Red, phospho-histone H3, and alpha-tubulin, and b) Hoechst 33342, phospho-histone H2A.x, and c-Jun. A final rinse with HBSS (50 uL) was performed before analysis. The primary and secondary antibodies for the proteins were phospho-histone H3 (rabbit anti-phospho-histone H3 and FITC-donkey anti-rabbit IgG), phospho-histone H2A.x (mouse anti-phospho-histone H2A.x and FITC-donkey anti-mouse IgG), c-Jun (rabbit anti-phospho-c-Jun and Cy3-donkey anti-rabbit IgG), p53 (sheep anti-p53 and Cy5-donkey anti-sheep IgG), alpha-tubulin (mouse anti-alpha-tubulin and Cy5-donkey anti-mouse IgG). These antibodies are available as the CellCiphr HepG2 assay kit (Millipore).Digital images of each well were captured using a Cellomics ArrayScan VTI (Thermo Scientific Cellomics) (0.8 NA objective, 0.63x optical coupler, and XF-93 filter set) at 20x magnification. The images were acquired using the autofocus feature of the ArrayScan instrument, which entails the following steps. First, the camera focuses on channel 1 (Hoechst 33342), where nuclei are identified. Second, a Z offset of 1 um is used for capturing mitochondria (MitoTracker Red). […]
As to `Cc1cc(C)nc(Nc2ccccc2)n1`, the call was inactive. Still for that read-out and setting: to `COC(=O)c1c(C(F)F)nc(C(F)(F)F)c(C2=NCCS2)c1CC(C)C` belongs “inactive”; to `CCOc1nc(C(Cl)(Cl)Cl)ns1`, “inactive”. As for `CC(C)=CC1C(C(=O)OCc2coc(Cc3ccccc3)c2)C1(C)C` (stereo not given), the call was inactive.

`COCc1cnc(C2=NC(C)(C(C)C)C(=O)N2)c(C(=O)O)c1` (stereo not given): the result was inactive.

Turning to `CC(C)N1C(=O)c2ccccc2NS1(=O)=O`, the compound was classed as inactive.

In the case of `COCC(C)N(C(=O)CCl)c1c(C)csc1C` (stereo not given), the call was inactive.

Take `COCC(=O)N(c1c(C)cccc1C)C(C)C(=O)OC` (stereo not given): the compound was classed as inactive.

Regarding `CC(C)C1(C)N=C(c2ncccc2C(=O)O)NC1=O` (stereo not given), the call was inactive. In the case of `CCOC(=O)C(C)OC(=O)c1cc(Oc2ccc(C(F)(F)F)cc2Cl)ccc1[N+](=O)[O-]` (stereo not given), the outcome was inactive. For `Clc1nc(Cl)nc(Nc2ccccc2Cl)n1`, the compound was called inactive. Still for that read-out and setting: the value for `Cc1c(COC(=O)[C@@H]2[C@H](/C=C(\Cl)C(F)(F)F)C2(C)C)cccc1-c1ccccc1` was “inactive”. Still for that read-out and setting: to `O=C(Nc1ccccc1-c1ccc(Cl)cc1)c1cccnc1Cl` belongs “inactive”; to `CC1(C)C(C=C(Cl)Cl)C1C(=O)OC(C#N)c1cccc(Oc2ccccc2)c1` (stereo not given), “inactive”. The same measure, in the same setting: to `COP(=S)(OC)SCn1nnc2ccccc2c1=O` belongs “inactive”; to `CC(C)Oc1cccc(NC(=O)c2ccccc2C(F)(F)F)c1`, “inactive”.

As to `CS(=O)(=O)c1ccc(C(=O)C2C(=O)CCCC2=O)c([N+](=O)[O-])c1`, the result was inactive. Same read-out and setting: to `Nc1cnn(-c2ccccc2)c(=O)c1Cl` belongs “inactive”. Regarding `CCCCOCN(C(=O)CCl)c1c(CC)cccc1CC`, the half-maximal activity concentration (AC50) – broadly, the concentration at which the activity in the assay is half-maximal – was 47.5 µM (active).

Regarding `CN/C(=N\[N+](=O)[O-])NCc1cnc(Cl)s1`, the outcome was inactive. On to `O=C1C2CC=CCC2C(=O)N1SC(Cl)(Cl)Cl` (stereo not given), for which the AC50 was 87.6 µM (active). As to `Cn1c(-c2ccccc2)cc(-c2ccccc2)[n+]1C`, the outcome was inactive. With `CCCC(=NOCC)C1=C(O)CC(CC(C)SCC)CC1=O` (stereo not given), the result was inactive. Take `COP(=O)(OC)O/C(C)=C/C(=O)N(C)C`: the compound was classed as inactive. In the case of `CS(=O)(=O)c1cc(C(F)(F)F)ccc1C(=O)c1cnoc1C1CC1`, the call was inactive.

Take `C=C(C)CN(CC)c1c([N+](=O)[O-])cc(C(F)(F)F)cc1[N+](=O)[O-]`: the result was inactive. Take `COc1cc(OC)nc(NC(=O)NS(=O)(=O)c2ncccc2OCC(F)(F)F)n1`: the call was inactive.

For the compound `CCSC(=O)N1CCCCCC1`, the call was inactive.

Turning to `N#Cc1c[nH]cc1-c1cccc2c1OC(F)(F)O2`, the call was inactive. As to `Cc1cnc(C2=NC(C)(C(C)C)C(=O)N2)c(C(=O)O)c1` (stereo not given), the call was inactive. On the same count and under the same terms, the value for `Nc1c(Cl)c(F)nc(OCC(=O)O)c1Cl` was “inactive”. On to `Nc1c(Cl)c(Cl)nc(C(=O)O)c1Cl`, for which the outcome was inactive. Same read-out and setting: the value for `CNC(=O)N(C)c1nnc(C(C)(C)C)s1` was “inactive”; that for `CCN(CC)C(=O)C(C)Oc1cccc2ccccc12` (stereo not given) was “inactive”. On the same count and under the same terms, the value for `Cc1nc(N(C)C)nc(OC(=O)N(C)C)c1C` was “inactive”; that for `CCCCC(C#N)(Cn1cncn1)c1ccc(Cl)cc1` (stereo not given) was “inactive”; that for `CCN(CC)c1nc(C)cc(OP(=S)(OC)OC)n1` was “inactive”. Consider `CSC(=O)c1c(C(F)F)nc(C(F)(F)F)c(C(=O)SC)c1CC(C)C`, for which the call was inactive. Consider `CCOc1cc(C(C)(C)C)ccc1C1COC(c2c(F)cccc2F)=N1` (stereo not given), for which the result was inactive. On to `CC(C)Nc1nc(Cl)nc(NC(C)C)n1`, for which the outcome was inactive.
